Cycloheximide cs: counter-screen for Shiga toxin inhibitors: cycloheximide protein synthesis inhibition; cell reporter, cycloheximide protein synthesis inhibition counterscreen; max response, %; hit rate 12% among 300,000; AID 2314; in the data active means max response mostly above about 13%, no sharp cut-off; inactive means mostly below about 14%; further: read at 38.3 µM for the half of the compounds with a filed dose
Pf growth 48h: P. falciparum growth inhibition at 48 hours (one generation); P. falciparum luciferase growth in erythrocytes, 48 h; Potency, µM (highest dose often 28.7 µM), most hits filed as inhibitors; hit rate 5.9% among 310,000; AID 504832
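Cell-based growth assay: transgenic P. falciparum expressing firefly luciferase, cultured in red cells within RPMI 1640 containing 0.5% w/v Albumax, 24 mM bicarbonate and gentamycin. A drop in luciferase activity indicates inhibition.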
Pf growth 96h: inhibits malaria parasite growth, 96 h. P. falciparum luciferase reporter growth, 96 h. Potency, µM (highest dose often 28.7 µM), most hits filed as inhibitors. hit rate 6.9% among 320,000. AID 504834
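Two-generation exposure (96 h) targets delayed-death phenotype. Reporter parasites carrying integrated firefly luciferase, in red cells at 2% hematocrit and 0.05% parasitemia final, kept at 37 C, 5% CO2; luminescence loss indicates inhibition.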
HCV inhibitor: inhibitors of hepatitis C virus infection; Huh7.5.1 HCVcc-Cre infection, luciferase reporter, 44 h; hit rate 3.4% among 340,000; Potency, µM (series often up to 41.8 µM), usual class: inhibitors
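Infectious HCV cell culture screen: compound-treated cells (1,000/well, pre-plated 4 h) are infected with HCVcc-Cre at roughly 0.5 moi and grown 44 h. Infection is quantified by luciferase signal after 15 min substrate incubation at room temperature.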
HCMV antiviral: inhibitors of human cytomegalovirus | activity change, negative = inhibition, % at 57.5 µM | HFF cells, HCMV-luciferase reporter, 72 h; hits give low values | hit rate 4.5% among 410,000 | AID 1259415; in the data active means activity change below about -60%; inconclusive means no clear call, values can overlap the other calls; inactive means above about -39%
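Two-dose cell screen: HFF monolayers treated with compounds and infected with luciferase-expressing HCMV at 1 PFU/cell, 72 h at 37C, then lysed for luciferase measurement.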
Shiga inhibitor: blocks Shiga toxin action in Vero cells. hit rate 9.2% among 290,000. Vero cells, Shiga toxin protein synthesis inhibition reporter. inhibition, % at 38.7 µM; in the data active means inhibition mostly above about 28%, no sharp cut-off; inactive means mostly below about 43%
Large screens that a line does not name were inactive; ! = not active in a repeat. Only some compounds are listed: those with a hit (about 21% of all), similar ones and a draw of the others. Unless noted, the call rests on the fitted dose curve; in most records, active means well fitted inhibition curve with a large enough effect; inconclusive means small, poorly fitted or top-dose-only effect, or another doubt; inactive means no such curve, though single readings can be large or run the other way.

Nc1ccccc1-c1nnn(CC(=O)Nc2ccc3c(c2)OCCO3)n1	none
CCN(CC)CCNC(=O)c1cc(-c2ccc(Br)s2)nc2ccccc12	HCV inhibitor 12.6µM, HCMV antiviral -93.6! (no result: Pf growth 48h)
NS(=O)(=O)c1ccc(NC(=O)C2Cc3ccccc3N2C(=O)c2ccccc2)cc1 (stereo unspecified)	none (no result: Cycloheximide cs, Pf growth 48h, Pf growth 96h, HCV inhibitor, Shiga inhibitor)
CCc1noc(-c2ccc(N3CCC(C)CC3)c([N+](=O)[O-])c2)n1	none (no result: Cycloheximide cs, Pf growth 48h, Pf growth 96h, HCV inhibitor, Shiga inhibitor)
Cc1nnc(N/N=C/c2cccc(OCc3ccc(Cl)c(Cl)c3)c2)n1N	Cycloheximide cs 39, Pf growth 48h 13µM, Pf growth 96h inconclusive, Shiga inhibitor 47
CCOc1ccc(NS(=O)(=O)c2ccc3c(c2)N(C(C)=O)CCS3)cc1	Pf growth 48h inconclusive, HCV inhibitor inconclusive, HCMV antiviral -65
Cc1ccc(S(=O)(=O)NCC(=O)OCC(=O)NCc2ccc3c(c2)OCO3)cc1	none (no result: Cycloheximide cs, Shiga inhibitor)
O=C1[C@@H]2CSC(c3ccc(F)cc3)N2C(=O)N1c1ccc(Cl)cc1 (stereo partly specified)	none (no result: Cycloheximide cs, Pf growth 48h, Pf growth 96h, HCV inhibitor, Shiga inhibitor)
Cc1nn(C)c(C)c1NC(=O)c1ccc(Cl)cc1	none (no result: Pf growth 96h)
COc1ccc(-n2nc3ccccc3n2)cc1	Cycloheximide cs 24
CCc1ccc(Nc2nc(N)nc(CSc3nc4ccccc4s3)n2)cc1	Shiga inhibitor 49
O=C(Cn1cc(SCc2ccc(Cl)cc2)c2ccccc21)N1CCOCC1	Cycloheximide cs 26, Pf growth 96h inconclusive, HCV inhibitor inconclusive, Shiga inhibitor 32
OCC[C@H]1C[C@H](O)[C@@H](O)[C@]2(OCCc3ccccc32)O1	none (no result: Cycloheximide cs, Shiga inhibitor)
O=[N+]([O-])c1cccc(S(=O)(=O)N2CCN(c3ccccn3)CC2)c1	Pf growth 96h 10µM
Cc1ccc(S(=O)(=O)N(C)c2ccc(OCC(=O)NCC3(N(C)C)CCCCC3)cc2)cc1	Pf growth 48h 9.3µM, Pf growth 96h 9.3µM, HCV inhibitor inconclusive, HCMV antiviral inconclusive (no result: Cycloheximide cs, Shiga inhibitor)
O=C(NCCc1cccs1)C1CC(c2ccccc2[N+](=O)[O-])=NO1 (stereo unspecified)	Cycloheximide cs 16, Shiga inhibitor 74
CCc1nn(CCCC(=O)NCc2ccccc2Br)c(=O)c2cc3occc3n12	HCMV antiviral -68!
COCCn1c(COc2ccc(OC)cc2)nc2ccccc21	Cycloheximide cs 22, HCV inhibitor inconclusive, Shiga inhibitor 49 (no result: Pf growth 96h)
O=C(c1csc(Nc2cccc3ccccc23)n1)N1CCCC1	Pf growth 48h inconclusive, Pf growth 96h inconclusive
COc1ccccc1NC(=O)Nc1ccc(C(=O)N2CCCCC2)cc1	Cycloheximide cs 27.2, Shiga inhibitor 79.6
Cc1cccc(CN2CCCC(C(=O)Nc3ccc(-c4cscn4)cc3)C2)c1 (stereo unspecified)	Pf growth 48h inconclusive, Pf growth 96h 9.3µM (no result: HCV inhibitor)
CC(C)OC(=O)c1cccnc1N1CCN(c2cccc(Cl)c2)CC1	Pf growth 48h inconclusive, HCV inhibitor inconclusive
C=Cn1c(C(=O)O)ccc1-c1ccc(CC)cc1	Cycloheximide cs 41.6, Pf growth 48h inconclusive
CCC(=O)Nc1nc(CC(=O)Nc2ccccc2OC)cs1	none
Cc1oc(-c2ccccc2)nc1CSc1nnc(C)n2c1cc1sccc12	none (no result: Cycloheximide cs, Pf growth 48h, Pf growth 96h, HCV inhibitor, Shiga inhibitor)
COc1ccccc1Nc1nc(N)nc(CSc2nc(C)cc(C)n2)n1	HCV inhibitor inconclusive (no result: Pf growth 96h)
Cc1cccc(C(=O)NCC(c2ccco2)N(C)C)c1 (stereo unspecified)	none
CCOc1ccc2nc(NC(=O)C3=NNC(=O)CC3)sc2c1	Cycloheximide cs 17
COc1ccc(-c2cc(C)no2)cc1S(=O)(=O)Nc1cccc(CN2CCCC2)c1	Pf growth 48h 14.7µM
O=C(O)CCC(NC(=O)c1cncc(O)c1)C(=O)O (stereo unspecified)	none (no result: Pf growth 48h)
CCCCCNC(=O)c1ccc2c(=O)n(CC3CCCO3)c(=O)[nH]c2c1 (stereo unspecified)	Pf growth 48h 1.3µM, HCV inhibitor inconclusive
Cc1ccc(NC(=O)CSc2ncnc3ccccc23)cc1S(=O)(=O)N1CCOCC1	Pf growth 48h 11.7µM, Pf growth 96h inconclusive, HCV inhibitor inconclusive
Cc1cccc(C(=O)OCc2cnc(Cl)s2)c1	Cycloheximide cs 11
COc1cccc(-c2nc(CSCC(=O)N3CCc4ccccc43)c(C)o2)c1	Pf growth 96h inconclusive, HCV inhibitor inconclusive
N/C(=N\OC(=O)c1ccccc1[N+](=O)[O-])c1cccnc1	Cycloheximide cs 34.6, Shiga inhibitor 55.3
O=C(CSc1nc2c([nH]c3ccccc32)c(=O)n1-c1ccc(F)cc1)N1CCCCCC1	none (no result: Cycloheximide cs, Pf growth 48h, Pf growth 96h, HCV inhibitor, Shiga inhibitor)
O=C(Nc1cnccn1)c1ccncc1	none
CCOC(=O)C1CCN(S(=O)(=O)c2c[nH]c(=O)[nH]c2=O)CC1	HCV inhibitor inconclusive (no result: Cycloheximide cs, Shiga inhibitor)
COc1ccc(OCC(O)Cn2c(=N)n(CCN3CCOCC3)c3ccccc32)cc1 (stereo unspecified)	Pf growth 48h inconclusive (no result: Pf growth 96h)
CCCN(Cc1ccc(N(CC)CC)cc1)CC1CC1	Pf growth 48h 12µM, Pf growth 96h 1.5µM, HCV inhibitor 10µM, HCMV antiviral -66
CCC(C)OC(=O)n1ccc(C(=O)Nc2nccs2)n1 (stereo unspecified)	Cycloheximide cs 32, Shiga inhibitor 68
COCCn1cnnc1SCC(=O)Nc1ccc(N2CCCCC2)cc1	none (no result: Cycloheximide cs, Shiga inhibitor)
CCN(CC)CCNC(=O)c1cc2c(-c3ccc(Cl)cc3)nn(C)c2s1	HCV inhibitor inconclusive (no result: Pf growth 48h)
O=C1CCCC/C1=C/Nc1ccc2c(c1)OCO2	Cycloheximide cs 30, Shiga inhibitor 109
N#CC1=C2N=C(N)c3c(sc4c3CCCCC4)N2C2=C(C(=O)CCC2)C1c1ccccc1 (stereo unspecified)	Pf growth 48h 2.9µM, Pf growth 96h 4.7µM, HCV inhibitor inconclusive
O=C(COc1ccccc1[N+](=O)[O-])N1CCC(c2nc3ccccc3o2)CC1	none (no result: Cycloheximide cs, Pf growth 48h, Pf growth 96h, HCV inhibitor, Shiga inhibitor)
CC(C)C(NC(=O)c1ccccc1)C(=O)OCn1nnc2ccccc2c1=O (stereo unspecified)	none (no result: Cycloheximide cs, Shiga inhibitor)
N#CC1=C(N)OC2=C(C(=O)CCC2)C1c1cc2c(cc1Br)OCO2 (stereo unspecified)	none
C=CCn1c(/N=C/c2ccc(N(C)C)cc2)nc2ccccc21	none
COc1ccc(OC)c(NC(=O)CSc2nncc3ccc(OC)c(OC)c23)c1	Pf growth 48h inconclusive, Pf growth 96h 9.3µM, HCV inhibitor inconclusive

From PubChem BioAssay
